# Cruzain inh Det – qHTS Assay for Promiscuous and Specific Inhibitors of Cruzain (with detergent); Cruzipain (Trypanosoma cruzi), P25779; purified cruzain, Z-FR-AMC fluorescence, 0.01% Triton; Potency, µM, inactives show max response, negative = inhibition, actives largely listed as inhibitors; actives 0.43% (n = 200,000); AID 1478, 2009;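 note: plate controls were neutral wells for no effect and buffer without enzyme for full effect; nearly all actives have a fitted effect of over 40% in size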
# Target sequence (P25779 123-467 limits assumed): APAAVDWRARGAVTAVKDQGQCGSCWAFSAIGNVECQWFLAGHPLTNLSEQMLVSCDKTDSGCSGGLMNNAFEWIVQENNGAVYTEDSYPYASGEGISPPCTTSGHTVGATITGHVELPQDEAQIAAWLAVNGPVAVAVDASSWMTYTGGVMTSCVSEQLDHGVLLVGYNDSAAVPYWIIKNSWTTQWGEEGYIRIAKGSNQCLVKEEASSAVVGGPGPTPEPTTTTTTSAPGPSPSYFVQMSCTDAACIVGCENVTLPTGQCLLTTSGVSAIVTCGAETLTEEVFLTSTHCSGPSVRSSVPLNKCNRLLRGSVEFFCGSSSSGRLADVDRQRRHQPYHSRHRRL
#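 Cruzain (1.5 nM) preincubated 15 min at RT with compound in 100 mM sodium acetate pH 5.5, 5 mM DTT, 0.01% Triton X-100. Reaction started with 2 uM Z-FR-AMC; AMC fluorescence (ex 360/em 450 nm) change over 60 s gave rate.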
# Cruzain inh noDet – qHTS Assay for Promiscuous and Specific Inhibitors of Cruzain (without detergent); Cruzipain (Trypanosoma cruzi), P25779; purified cruzain, Z-FR-AMC fluorescence, no detergent; Potency, µM, without a hit: max response, negative = inhibition, actives largely listed as inhibitors; actives 2.3% (n = 200,000); AID 1476, 2009;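 note: plate controls were enzyme without inhibitor for no effect and buffer without enzyme for full effect; nearly all actives have a fitted effect of over 40% in size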
#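 Detergent-free condition (0.00005% Triton X-100) in acetate buffer pH 5.5 with DTT. 1.5 nM enzyme and compound were pre-mixed 15 min, then 2 uM Z-FR-AMC substrate added; reaction progress from fluorescence change between first and third reads (60 s).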
# An asterisk follows results filed as active; ? = inconclusive. A selection: hits, their analogues and other compounds. The true share with any hit is near 2.4%. Calls come from the whole dose curve; as a rule, active = well fitted curve in the direction sought with a large enough effect; inconclusive = small, poorly fitted or top-dose-only effect, or another doubt; inactive = no such curve, though single readings can be large; an effect the other way counts as inactive or inconclusive. Potency is the fitted concentration of half-maximal effect.
SMILES,Cruzain inh Det,Cruzain inh noDet
Nc1ccc(-c2nc3ccc([N+](=O)[O-])cc3[nH]2)cc1,-9%,-2%
CC1(C)Cc2c(C#N)c(SCC(=O)c3ccccc3)nc(N3CCOCC3)c2CS1,2%,25µM*
COc1ccc(-c2cc(-c3cccs3)c(C#N)c(SCC(=O)NCc3ccccc3)n2)cc1,4%,7.9µM*
CCOc1ccccc1NC(=O)C(C)n1nnc2sc3c(c2c1=O)CCCC3 (stereo not given),6%,-2%
CCOC(=O)c1[nH]c(C)c(CCC(=O)NCc2ccccc2)c1C,4%,10%
Cc1ccc(S(=O)(=O)CC#CCOC(=O)c2ccc([N+](=O)[O-])cc2)cc1,14µM*,13µM*
CN(CCOc1ccc(-c2ccn(S(=O)(=O)c3ccc(Cl)cc3)n2)cc1)c1ccccn1,2%,-29%
CN(C)Cc1ccccc1-c1cc(N(C)Cc2ccco2)ncn1,-1%,-10%
CCOc1ccccc1NC(=O)C1CCN(S(=O)(=O)c2ccc3[nH]c(=O)ccc3c2)CC1,-3%,10%
N#Cc1c(Sc2ncc(C(F)(F)F)cc2Cl)nsc1C/C=N\OCc1c(F)cccc1Cl,-6%,4µM*
CCOC(=O)CNC(=O)Nc1cc(C(=O)NCc2ccc(C(C)C)cc2)ccc1N1CCCC1,-3%,6%
O=C(O)CC1S/C(=N/N=C/C=C/c2ccccc2)NC1=O (stereo not given),-17%,-3%
CCc1cc2c(cc3c(=O)n(CCCC(=O)NCc4ccccc4Cl)nc(CC)n32)s1,-2%,10%
CC(C)C[C@@H]1NC(=O)[C@H](C(C)C)NC(=O)c2cc([N+](=O)[O-])cc(I)c2NCC[C@@H](C(N)=O)NC1=O,14µM*,5%
COc1cc(NC(=O)CCS(=O)(=O)c2ccc3c(c2)CC(=O)N3C)cc(OC)c1OC,-2%,3%
CC(=O)Oc1ccc(C(=O)[C@H]2[C@H]3C(=O)N(c4ccccc4)C(=O)[C@H]3[C@@H]3C=CC=NN32)cc1,0%,19%
C=CCCC(=O)Nc1nc(C)c(-c2csc(Nc3cccc(OC)c3)n2)s1,-5%,16µM*
CC(=O)C1=NN(c2ccccc2)C2(S1)S/C(=C\c1ccccc1)C(=O)N2c1ccccc1 (stereo not given),2%,10µM*
COc1ccc(Cl)cc1NC(=O)CSc1nnc(C)n2c1cc1occc12,1%,-4%
CC1CCCc2sc3nc(SCC(=O)c4ccc(Br)cc4)nc(N)c3c21 (stereo not given),-3%,10µM*
N#Cc1c(N)n(CCNC(=O)c2ccc(Cl)cc2)c2nc3ccccc3nc12,-4%,9%
C=CCN1CCc2c(cc(O)c(O)c2Cl)C(c2cccc(C)c2)C1 (stereo not given),-6%,5%
O=C(N/N=C/c1cccnc1)/C(=C\c1cccs1)NC(=O)c1ccccc1,-12%,-7%
CCN(CC)C(=O)c1sc2c(c1C)c(=O)n(-c1ccc(Cl)c(Cl)c1)c(=O)n2Cc1cc(=O)n2c(C)cccc2n1,2%,5%
C=C(C)Cn1c(SCC)nc2ccccc2c1=O,-6%,-4%
SMILES,Cruzain inh Det,Cruzain inh noDet
COc1cccc(-c2csc(N3CCN(Cc4ccccc4)CC3)n2)c1,-10%,-24%
COc1ccc(OC)c(NC(=O)Cn2cc(C(=O)c3cccs3)c3ccccc32)c1,-8%,?
C/C(=N\NC(=O)CSCc1ccc(Cl)cc1)c1ccc(NC(=O)c2ccccc2)cc1,-4%,25µM*
CCCN1CCN(CCNC(=O)Nc2cc(C)ccc2OC)CC1,2%,2%
O=[N+]([O-])c1ccc(C2Nc3cccc4cccc(c34)N2)cc1,-1%,?
COc1ccc(C2CC(c3ccccc3)=NN2C(=O)COC(=O)c2cnc(Cl)c(Cl)c2)cc1 (stereo not given),-3%,5µM*
c1cnc2c(-c3nccc4c3[nH]c3ccccc34)cccc2c1,-4%,-21%
CC(C)c1ccc(NC(=O)CCCc2nc(-c3ccc(Cl)cc3)no2)cc1,-2%,-8%
CC(=O)c1cccc(S(=O)(=O)N2CCN(c3ccccc3F)CC2)c1,-5%,-6%
Cc1cccc(N2CCN(C(=O)CN3C(=O)COc4ccc(S(=O)(=O)N5CCCC5)cc43)CC2C)c1 (stereo not given),-4%,?
CCOc1cc(/C=C/c2cc(C(=O)O)c3ccccc3n2)ccc1O,-10%,-10%
CC1(C)O[C@@H]2[C@@H](O1)C(c1ccccc1)(c1ccccc1)OP(=O)(O)OC2(c1ccccc1)c1ccccc1,-10%,?
Cc1ccn2c(Nc3c(C)cccc3C)c(-c3ccc(Cl)s3)nc2c1,-12%,10µM*
O=c1oc2c(CN3CCOCC3)c(O)c(Cl)cc2c2c1CCC2,25µM*,?
CN(C)c1ccc(/C=C/C(=O)c2cccc(Br)c2)cc1,-2%,-4%
Cc1ccccc1-n1c(SCC(=O)Nc2ccc(Cl)cc2Cl)nc(O)cc1=O,-29%,1%
CNC(=O)c1ccccc1NC(=O)c1c(O)c2c([nH]c1=O)CCCC2,-1%,?
CCOc1ccccc1Nc1sc(C(=O)c2ccc(Cl)cc2)c(N)c1S(=O)(=O)c1ccccc1,1%,3.2µM*
CCc1ccc2c(c1)NC(c1ccc(C)cc1)=NC(c1cccs1)=N2,-6%,-10%
N=c1oc2ccc3ccccc3c2cc1-c1nc(-c2ccccc2)cs1,-5%,25µM*
CC(Oc1ccc2c(-c3ccccc3)cc(=O)oc2c1)C(=O)O (stereo not given),-1%,-4%
CCCC(=O)Nc1ccc(OC[C@@H](O)CNC(C)C)c(C(C)=O)c1,-1%,-2%
CCN(CC)c1nc(C#N)cc(-c2ccc(OC)cc2)n1,-14%,-14%
O=C(O)c1cc(Cl)cc(Cc2cc(Cl)cc(C(=O)O)c2O)c1O,-2%,-6%
Nc1cc(C(=O)OCC(=O)NCc2ccc(F)cc2)ccc1Cl,4%,0%
SMILES,Cruzain inh Det,Cruzain inh noDet
CCC1CCc2c(sc(NC(=O)C3c4ccccc4Oc4ccccc43)c2C#N)C1 (stereo not given),-5%,7.9µM*
O=C(COC(=O)CNC(=O)c1ccc(Cl)cc1)Nc1ccc(Cl)cc1C(F)(F)F,8.9µM*,6.3µM*
N=C(N)c1ccccc1,4%,-11%
CC(C)(C)n1cnc2cc(NCc3ccccc3Cl)ccc21,-8%,-5%
COc1cc(OC)c2c(-c3cccc(-c4cccc(C)c4)c3)cc(=O)oc2c1,0%,10µM*
CCC(=O)NC(NC(=S)Nc1ccc(S(N)(=O)=O)cc1)C(Cl)(Cl)Cl (stereo not given),-4%,11%
COc1ccc(OC)c(NC(=O)c2ccc(CN(c3cc(Cl)ccc3C)S(=O)(=O)c3ccccc3)cc2)c1,3%,10µM*
CC1CCN(c2ccc(/C=N/n3nnnc3N)cc2[N+](=O)[O-])CC1,-1%,-10%
CCOC(=O)CSC1=Nc2ccccc2C2=NC(CCC(=O)NCc3ccc(OC)cc3)C(=O)N12 (stereo not given),-2%,-12%

# From PubChem
